Experimental data taken from ChEMBL document CHEMBL1157539, “Thousands of chemical starting points for antimalarial lead identification” (Nature, 2010).

Test system: Plasmodium falciparum
Assay: GSK_TCMDC: Inhibition of Plasmodium falciparum 3D7 in whole red blood cells, using parasite LDH activity as an index of growth. Test compounds present at 2uM
Type: functional

Row | SMILES | Inhibition [%]
1 | COc1ccc(-c2cccc(NC(=O)c3cccc(C#N)c3)c2)cc1CNC(C)C.O=C(O)C(F)(F)F | 100
2 | O=C(O)C(F)(F)F.O=S(=O)(c1ccccc1)n1ccc2cc(Nc3ncnc4cc(C#C[C@H]5CCCN5)sc34)ccc21 | 85
3 | O=C(O)c1cccc2c(-c3ccncc3)cccc12 | 97
4 | CCN(CC)CCNC(=O)/C(=C/C=C/c1cc2cc(Cl)c(Cl)cc2[nH]1)OC | 88
5 | Cc1cc(-c2cccc(CNC3CCN(C)CC3)c2)ccc1S(=O)(=O)NC1CCC1.O=C(O)C(F)(F)F | 100
6 | CS(=O)(=O)CCNCc1cccc(-c2ccc3c(Nc4ccc(Oc5ccccc5)cc4)ccnc3c2)c1 | 100
7 | CS(=O)(=O)c1ccc2c(c1)CCN(CCC1CCC(NC(=O)C(=Cc3cccc(C#N)c3)c3ccc(-c4ccccc4)cc3)CC1)CC2 (stereo not drawn) | 99
8 | COc1cccc2cc(C(=O)N[C@@H](CC(C)C)C(=O)N[C@H](C=NNC(=O)OC(C)(C)C)CC(C)C)oc12 | 88
9 | CCN(CC)CCN(CCN(CC)CC)c1ccc2c(c1)Sc1c(Cl)ccc(Cl)c1S2.Cl | 98
10 | COc1ccc2nccc([C@@H](O)CN3CCC(NCc4cc5ccccc5nn4)CC3)c2c1.O=C(O)C(=O)O | 94
11 | O=C(/C=C/c1ccc(CNCCN2CCOCC2)cc1)NCCc1ccccc1 | 94
12 | COc1cc(-n2cnc3cc(-c4ccc([N+](=O)[O-])cc4)sc3c2=O)ccc1OCCN1CCCC1.O=C(O)C(F)(F)F | 97
13 | COc1ccc2ncc(F)c(CCN3CC[C@H](NC(=O)c4ccc5c(n4)NC(=O)CS5)[C@H](O)C3)c2n1.Cl | 88
